This passage reports outcome results from PubChem BioAssay AID623957 (NMMLSC, 2012).

Structures are written as SMILES. Calls of active or inactive are those of the source.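 Rule for the calls: active = compounds whose fitted half-maximal concentration for lowering the signal is under 100 µM; inactive = the rest.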

A short description of this test: compound effect on K562 vector-control line – cell-based, flow cytometry, cherry pick set 1, counter-screen for ABCB6 inhibitor project, dose response (AID 623957). The note with it: K562 vector-only cells, flow cytometry fluorescence, 1 h; series mostly up to 100 µM. Background: In flow cytometry, cells or beads pass a laser one at a time.
Take `CC1CCN(c2ccc3nnc(CCC(=O)NC(C)C)n3n2)CC1`: the compound was classed as inactive.
The result for `COCCCNC(=O)CCc1nnc2ccc(N3CCC(C)CC3)nn12` reads “inactive”; that for `CCC(C)NC(=O)CCc1nnc2ccc(N3CCC(C)CC3)nn12` (stereo unspecified), “inactive”.
In the case of `CCN1CCN(C(=O)CCc2nnc3ccc(N4CCC5(CC4)OCCO5)nn23)CC1`, the result was inactive.
In the case of `CC1CCN(c2ccc3nnc(CCC(=O)NCCCOC(C)C)n3n2)CC1` it was “inactive”.
In the case of `COCCNC(=O)CCc1nnc2ccc(N3CCC(C)CC3)nn12` it was “inactive”; in that of `CCN(CC)CCNC(=O)CCc1nnc2ccc(N3CCC(C)CC3)nn12`, “inactive”; in that of `CCOC(=O)CNC(=O)CCc1nnc2ccc(N3CCC(C)CC3)nn12`, “inactive”.
In the case of `COC(=O)C(NC(=O)CCc1nnc2ccc(N3CCC(C)CC3)nn12)C(C)C` (stereo unspecified) it was “inactive”; in that of `CCc1ccc(CNC(=O)C2Cc3cc(S(=O)(=O)N4CCCC4)ccc3N2C(C)=O)cc1` (stereo unspecified), “inactive”; in that of `CC1CCN(c2ccc3nnc(CCC(=O)N4CCCCC4)n3n2)CC1`, “inactive”.
For the compound `CCOC(=O)N1CCN(CC(=O)Nc2ccc(C)cc2)CC1`, the compound was called inactive.
The result for `CCN(CC)S(=O)(=O)c1cccc(-n2c(O)c(C=Nc3ccccc3C(=O)O)c3ccccc3c2=O)c1` reads “inactive”; that for `O=C(CCc1nnc2ccc(N3CCC4(CC3)OCCO4)nn12)N1CCCCC1`, “inactive”.
Turning to `Cc1cccc(CS(=O)(=O)c2ncc(Cl)c(C(=O)Nc3c(C)cccc3C)n2)c1`, the outcome was inactive.
Take `CC1CCN(C(=O)CCc2nnc3ccc(N4CCC5(CC4)OCCO5)nn23)CC1`: the outcome was inactive.
The result for `CCCNC(=O)CCc1nnc2ccc(N3CCC(C)CC3)nn12` reads “inactive”.
The result for `COC(=O)c1ccc(NC(=O)c2nc(S(=O)(=O)Cc3cccc(C)c3)ncc2Cl)cc1` reads “inactive”; that for `CN1CCN(C(=O)CCc2nnc3ccc(N4CCC5(CC4)OCCO5)nn23)CC1`, “inactive”.
As to `Cc1ccc(NC(=O)c2nc(S(=O)(=O)Cc3ccccc3)ncc2Cl)cc1`, the compound was classed as inactive.
The result for `CCOCCCNC(=O)CCc1nnc2ccc(N3CCCCC3)nn12` reads “inactive”; that for `O=C(CN1CCCCC1)Nc1cccc(Br)c1`, “inactive”.
In the case of `Cc1cccc(NC(=O)c2nc(S(=O)(=O)Cc3ccccc3)ncc2Cl)c1` it was “inactive”; in that of `O=C(Nc1ccc(F)cc1)c1nc(S(=O)(=O)Cc2ccccc2)ncc1Cl`, “inactive”.
Take `CC1CC(C)CN(C(=O)CCc2nnc3ccc(N4CCCCC4)nn23)C1` (stereo unspecified): the compound was classed as inactive.
For `CCOC(=O)C(C)NC(=O)CCc1nnc2ccc(N3CCCCC3)nn12` (stereo unspecified), the compound was classed as inactive.
In the case of `CCOC(=O)C1CCN(C(=O)CCc2nnc3ccc(N4CCN(C)CC4)nn23)CC1` it was “inactive”; in that of `COC(=O)C(NC(=O)CCc1nnc2ccc(N3CCCCC3)nn12)C(C)C` (stereo unspecified), “inactive”.
In the case of `CC(C)CCNC(=O)CCc1nnc2ccc(N3CCC(C)CC3)nn12`, the compound was classed as inactive.
The result for `CCOC(=O)C(C)NC(=O)CCc1nnc2ccc(N3CCC(C)CC3)nn12` (stereo unspecified) reads “inactive”.
In the case of `Cc1cccc(CS(=O)(=O)c2ncc(Cl)c(C(=O)Nc3ccc(F)cc3)n2)c1`, the compound was classed as inactive.
